For orientation: AC50 means the concentration at which the activity in the assay is half-maximal.

Two compounds from PubChem BioAssay (EPA / NIEHS) can be followed below.

For test [1], the target named is PGR (gene 5241) (UniProt P06401). Nature of the test: TOX21_PR_BLA_Followup_Antagonist_ratio: Tox21 HEK293 Progesterone Receptor (PR) Antagonism Beta-lactamase Follow-Up Assay, Ratio (AID 2283934).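 Also: PR-UAS-bla HEK293T cells stimulated with 1 nM R5020 agonist for 16 hr.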 How it is done: TOX21_PR_BLA_Followup is a secondary assay for specificity for the TOX21_PR_BLA_Agonist assay. To differentiate true PR agonists from cytotoxic substances, this follow up assay is multiplexed with a cell viability assay. The compounds were also tested for auto fluorescence that may interfere with the biological target readout resulting in potential false positives and/or negatives. To identify the compounds that stimulate PR signaling, a PR-UAS-bla GripTite cell line i.e. PR-UAS-bla HEK293T (Invitrogen, Carlsbad, CA, USA) containing a beta-lactamase reporter gene under the control of an UAS response element was used to screen Tox21 10K compound library. […] TOX21_PR_BLA_Followup_Antagonist_ratio is an assay readout measuring reporter gene via receptor activity and designed using inducible reporter (beta lactamase induction) detected with GAL4 b-lactamase reporter gene. The signal is derived from the ratio of cleaved (ch2) to uncleaved (ch1) reporter gene substrate used as the measure of target activity.Data from the assay component TOX21_PR_BLA_Followup_Antagonist_ratio was analyzed into 1 assay endpoint. This assay endpoint, TOX21_PR_BLA_Followup_Antagonist_ratio, was analyzed in the positive analysis fitting direction relative to DMSO as the negative control and baseline of activity. […]

The nature of test [2]: TOX21_PR_BLA_Followup_Agonist_viability: Viability Assessment in the Tox21 HEK293 Progesterone Receptor (PR) Agonism Beta-lactamase Follow-Up Assay (AID 2283935).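 Also: cells exposed to compound for 16 hr at 37 °C; signal loss means lower viability so actives are cytotoxic.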 An outline of the steps:
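HEK293T PR-UAS-bla, 3,000 cells/well, 2% CS-FBS; 6 hr pre-incubation; cpd in DMSO, 16 hr 37C; LiveBLAzer 2 hr RT, then CellTiter-Glo 30 min RT, luminescence. Decrease = lost viability.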

The nature of test [3]: TOX21_PR_BLA_Followup_Antagonist_viability: Viability Assessment in the Tox21 HEK293 Progesterone Receptor (PR) Antagonism Beta-lactamase Follow-Up Assay (AID 2283936).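 Also: hits lower the luminescence signal meaning cytotoxicity.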 A digest of the protocol: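 PR-UAS-bla HEK293T cells (3,000/well, 2% charcoal-stripped FBS) given compound plus R5020 agonist, 16 h at 37C. CellTiter-Glo added after bla read, 30 min at room temperature; luminescence loss indicates cytotoxicity.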

Test [4] deals with PGR (gene 5241) (UniProt P06401). Nature of the test: TOX21_PR_LUC_Followup_Agonist: Tox21 HEK293 Progesterone Receptor (PR) Agonism Luciferase Follow-Up Assay (AID 2283937; active = hit-call score of the fitted dose curve at least 0.9, where 1 is the maximum; inactive = score below 0.9). An outline of the steps: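 Cells: HEK293-PR-A-luc, 3,000/well, 10% charcoal-stripped FBS assay medium. Compound added after 5 h; 16 h, 37C, 0% CO2. ONE-Glo luciferase, luminescence. Positive fit vs DMSO.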

Test [5] has the same target. Briefly: TOX21_PR_LUC_Followup_Antagonist: Tox21 HEK293 Progesterone Receptor (PR) Antagonism Luciferase Follow-Up Assay (AID 2283938).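 Also: curve fitted upward as signal gain over DMSO baseline despite antagonist label.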 An outline of the steps: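 Luminescence from ONE-Glo reagent, measured after 30 min at room temperature, served as readout. Cells (HEK293 carrying PR-A-luc) had been treated 16 h at 37C with DMSO-dissolved compounds. Activity was fitted against DMSO controls.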

Test [6] concerns the target Thyroid hormone receptor alpha (Rattus norvegicus) + Thyroid hormone receptor beta (Rattus norvegicus) (UniProt P18113+P63059). Briefly: TOX21_TR_LUC_GH3_Agonist_Followup: Tox21 GH3 Thyroid Hormone Receptor Agonism Luciferase Follow-Up Assay (AID 2283939). A digest of the protocol:
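Rat GH3 cells (1,500/well) in serum-free assay medium, treated with 15-point series, 92 uM to 5 nM final, for 24 h at 37C. Luciferase via ONE-Glo luminescence; gain of signal fitted against DMSO, T3 positive control.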

Test [7] in a line: TOX21_PR_LUC_Followup_Antagonist_viability: Viability Assessment in the Tox21 HEK293 Progesterone Receptor (PR) Antagonism Luciferase Follow-Up Assay (AID 2283940). An outline of the steps: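 Multiplexed viability counter-screen: after 5 days in charcoal-stripped-FBS medium, HEK293-PR-A-luc cells are plated, pinned with DMSO-dissolved compounds for 16 h at 37C, and ATP content is quantified luminescently via CellTiter-Glo.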

Test [8] in a line: TOX21_PR_LUC_Followup_Agonist_viability: Viability Assessment in the Tox21 HEK293 Progesterone Receptor (PR) Agonism Luciferase Follow-Up Assay (AID 2283941).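 Also: loss of signal means cytotoxicity so actives lower viability.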 A digest of the protocol:
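Cells were kept 5 days in charcoal-stripped serum medium before plating HEK293-PR-A-luc at 3,000 cells/well. After 5 h they received DMSO-dissolved compound and incubated 16 h at 37C. Viability was taken from CellTiter-Glo ATP luminescence.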

The target of test [9] is THRA (gene 7067) (UniProt P10827). Briefly: TOX21_TRA_COA_Agonist_Followup_ratio: Tox21 Thyroid Hormone Receptor alpha Agonism through Coactivator Recruitment Follow-Up Assay, Ratio (AID 2283948; active = hit-call score of the fitted dose curve at least 0.9, where 1 is the maximum; inactive = score below 0.9). An outline of the steps: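 GST-TRa LBD 2.5 nM + 0.10% BSA + cpd; add fluorescein-SRC-2 200 nM, Tb-anti-GST 2 nM. TR-FRET ex 340, em 520/495 ratio. Norm: DMSO 0%, T3 100%; gain-of-signal fit.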

Test [10] deals with THRB (gene 7068) (UniProt P10828). Nature of the test: TOX21_TRB_COA_Agonist_Followup_ratio: Tox21 Thyroid Hormone Receptor beta Agonism through Coactivator Recruitment Follow-Up Assay, Ratio (AID 2283963; active = hit-call score of the fitted dose curve at least 0.9, where 1 is the maximum; inactive = score below 0.9). An outline of the steps: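 Agonism is measured as coactivator recruitment in a purified-protein TR-FRET format, using GST-TRβ LBD at 5.0 nM, fluorescein-SRC-2 peptide at 200 nM and Tb-labeled anti-GST antibody at 2 nM. Values are 520:495 nm ratios relative to DMSO (0%) and T3 (100%).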

Records with an inconclusive call do not appear. Calls of active or inactive are those of the source. The calls were made as follows, unless noted: active = hit-call score of the fitted dose curve at least 0.9, where 1 is the maximum; inconclusive = response in the unintended direction; inactive = score below 0.9.

Sequence of PGR (gene 5241) (P06401 whole entry, looked up): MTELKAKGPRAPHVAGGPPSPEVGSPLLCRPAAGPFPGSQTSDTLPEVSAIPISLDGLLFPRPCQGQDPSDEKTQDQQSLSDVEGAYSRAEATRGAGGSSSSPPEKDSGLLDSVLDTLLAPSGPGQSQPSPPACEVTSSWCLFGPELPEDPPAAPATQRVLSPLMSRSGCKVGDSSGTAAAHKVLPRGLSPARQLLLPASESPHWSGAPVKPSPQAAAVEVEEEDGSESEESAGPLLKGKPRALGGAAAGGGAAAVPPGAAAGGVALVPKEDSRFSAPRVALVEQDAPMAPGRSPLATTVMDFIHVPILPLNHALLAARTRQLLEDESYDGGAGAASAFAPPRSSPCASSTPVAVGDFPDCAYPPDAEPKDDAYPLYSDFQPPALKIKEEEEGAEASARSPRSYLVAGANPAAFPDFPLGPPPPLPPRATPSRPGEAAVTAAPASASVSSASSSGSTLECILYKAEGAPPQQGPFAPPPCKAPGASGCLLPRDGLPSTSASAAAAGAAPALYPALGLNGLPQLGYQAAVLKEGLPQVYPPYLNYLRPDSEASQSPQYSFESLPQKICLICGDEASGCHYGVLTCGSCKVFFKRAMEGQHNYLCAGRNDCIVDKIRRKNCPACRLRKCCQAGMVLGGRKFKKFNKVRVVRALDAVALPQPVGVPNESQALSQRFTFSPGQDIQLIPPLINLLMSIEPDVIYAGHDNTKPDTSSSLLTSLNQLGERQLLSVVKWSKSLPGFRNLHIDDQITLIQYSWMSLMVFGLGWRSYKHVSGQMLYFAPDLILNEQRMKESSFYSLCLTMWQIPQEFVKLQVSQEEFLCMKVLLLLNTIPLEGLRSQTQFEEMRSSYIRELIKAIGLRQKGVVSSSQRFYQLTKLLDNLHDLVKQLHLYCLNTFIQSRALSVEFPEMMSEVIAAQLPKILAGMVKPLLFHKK
Sequence of THRB (gene 7068) (P10828 whole entry, looked up, the tested form may be a part): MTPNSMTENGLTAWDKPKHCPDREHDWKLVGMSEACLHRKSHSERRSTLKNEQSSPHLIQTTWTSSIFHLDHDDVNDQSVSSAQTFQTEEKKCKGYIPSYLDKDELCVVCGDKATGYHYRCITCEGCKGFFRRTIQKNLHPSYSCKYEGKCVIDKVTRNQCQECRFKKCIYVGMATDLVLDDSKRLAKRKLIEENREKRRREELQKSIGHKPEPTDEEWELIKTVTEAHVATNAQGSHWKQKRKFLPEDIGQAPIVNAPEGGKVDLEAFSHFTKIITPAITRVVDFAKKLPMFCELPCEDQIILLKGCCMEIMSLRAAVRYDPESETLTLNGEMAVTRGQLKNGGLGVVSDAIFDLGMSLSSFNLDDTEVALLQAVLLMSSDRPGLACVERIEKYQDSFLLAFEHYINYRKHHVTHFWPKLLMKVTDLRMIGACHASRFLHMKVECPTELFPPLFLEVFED
Sequence of THRA (gene 7067) (P10827 whole entry, looked up, the tested form may be a part): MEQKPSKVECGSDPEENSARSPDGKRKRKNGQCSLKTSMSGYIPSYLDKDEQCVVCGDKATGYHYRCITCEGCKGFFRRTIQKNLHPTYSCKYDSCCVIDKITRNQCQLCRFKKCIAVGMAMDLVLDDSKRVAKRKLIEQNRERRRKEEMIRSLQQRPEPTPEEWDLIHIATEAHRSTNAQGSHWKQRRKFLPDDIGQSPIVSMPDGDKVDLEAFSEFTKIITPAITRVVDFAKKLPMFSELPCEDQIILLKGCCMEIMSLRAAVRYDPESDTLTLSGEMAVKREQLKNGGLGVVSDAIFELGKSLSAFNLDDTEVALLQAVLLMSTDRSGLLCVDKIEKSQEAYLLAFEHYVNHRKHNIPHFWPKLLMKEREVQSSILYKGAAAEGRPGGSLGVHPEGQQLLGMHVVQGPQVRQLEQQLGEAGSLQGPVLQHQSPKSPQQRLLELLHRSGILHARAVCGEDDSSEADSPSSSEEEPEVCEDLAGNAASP
Sequence of Thyroid hormone receptor alpha (Rattus norvegicus) + Thyroid hormone receptor beta (Rattus norvegicus) (P63059 whole entry, looked up): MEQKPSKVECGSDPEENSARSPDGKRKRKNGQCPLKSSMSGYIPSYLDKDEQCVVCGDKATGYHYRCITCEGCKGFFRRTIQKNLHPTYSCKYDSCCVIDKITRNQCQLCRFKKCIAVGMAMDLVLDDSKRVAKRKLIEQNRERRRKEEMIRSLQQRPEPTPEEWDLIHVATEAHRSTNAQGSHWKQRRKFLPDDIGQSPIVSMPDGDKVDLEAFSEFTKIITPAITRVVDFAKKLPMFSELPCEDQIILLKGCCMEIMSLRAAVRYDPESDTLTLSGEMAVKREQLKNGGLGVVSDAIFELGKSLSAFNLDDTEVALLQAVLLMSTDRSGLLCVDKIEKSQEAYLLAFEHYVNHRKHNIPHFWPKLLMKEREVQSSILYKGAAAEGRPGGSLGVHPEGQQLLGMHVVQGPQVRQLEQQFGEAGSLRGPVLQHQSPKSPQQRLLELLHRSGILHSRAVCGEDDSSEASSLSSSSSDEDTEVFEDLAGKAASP
Sequence of Thyroid hormone receptor alpha (Rattus norvegicus) + Thyroid hormone receptor beta (Rattus norvegicus) (P18113 whole entry, looked up): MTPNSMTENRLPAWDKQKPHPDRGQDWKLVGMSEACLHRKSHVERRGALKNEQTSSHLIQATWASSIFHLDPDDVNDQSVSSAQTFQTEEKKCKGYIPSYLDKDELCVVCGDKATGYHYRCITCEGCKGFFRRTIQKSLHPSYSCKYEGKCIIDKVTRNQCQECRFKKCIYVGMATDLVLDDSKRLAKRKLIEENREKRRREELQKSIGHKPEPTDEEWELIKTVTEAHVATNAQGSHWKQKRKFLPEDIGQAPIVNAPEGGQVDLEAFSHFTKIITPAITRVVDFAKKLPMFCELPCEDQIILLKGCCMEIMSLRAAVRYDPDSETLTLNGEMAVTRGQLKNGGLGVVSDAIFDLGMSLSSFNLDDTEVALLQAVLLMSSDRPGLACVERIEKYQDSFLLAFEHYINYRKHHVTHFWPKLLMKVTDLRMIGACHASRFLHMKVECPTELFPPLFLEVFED

Consider `O=C(c1ccccc1)c1ccc(O)cc1O`, for which the AC50 in [1] is 63.5 µM (active); in [5], 33.5 µM (active). Moreover, the result in test [2], in test [3], in [4], in test [6], in [7] and in test [8] was inactive. For the same compound, the outcome in [9] and in [10] was inactive.

`C[C@]12CC[C@H]3C(=CCc4cc(O)ccc43)[C@@H]1CCC2=O`: the result in test [9] and in [10] was inactive.
